Source: PubChem BioAssay (NCI)
Compounds without any hit were thinned out: in the full panel of roughly 83,000, 20% have a hit.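 For each line, cells grew in 96-well plates with the test compound present at a single concentration for 48 hours.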 Calls of active or inactive are those of the source. How the source made its calls: active means growth percent below 10; inactive means the rest.

What was measured:
Assay in all cases: NCI-60 one-dose screen, 48 h (100 = growth as untreated, 0 = no growth, -100 = all killed)
Conditions in all cases: 10 µM unless noted
[1] = tested on: NCI-H23 lung
[2] = tested on: NCI-H226 lung
[3] = tested on: HOP-62 NSCLC
[4] = tested on: NCI-H460 lung
[5] = tested on: HOP-92 NSCLC
[6] = tested on: NCI-H522 lung
[7] = tested on: A549/ATCC NSCLC
[8] = tested on: 786-0 renal
[9] = tested on: COLO 205 colon
[10] = tested on: DU-145 prostate
[11] = tested on: K-562 leukemia
[12] = tested on: MALME-3M melanoma
[13] = tested on: MDA-MB-231 breast
[14] = tested on: SF-268 CNS
[15] = tested on: SF-295 CNS
[16] = tested on: SF-539 CNS
[17] = tested on: UACC-257 melanoma
[18] = tested on: M14 melanoma
[19] = tested on: RXF 393 renal

Measured: growth

CC1=C[S+](c2ccccc2)c2cccc3cc4ccccc4c1c23 (centres undefined)
active: [1] 5.3% | [2] -21.7% | [3] -42.6% | [4] -32.6% | [5] -59.6% | [6] -95.7% | [7] -8.79% | [8] -80% | [9] -89.5% | [10] -10.8% | [11] -27.2% | [12] -41.2% | [13] -10.4% | [14] -38.7% | [15] -0.638% | [16] -88.2% | [17] -88.8% | [18] -64.4%

COc1ccccc1S(=O)(=O)Nc1ccc2c3c(cc(-c4cnn(C)c4)nc13)C(=O)N2C
inactive: [1] 46.6% | [2] 61.9% | [3] 33.3% | [4] 46.9% | [5] 27.4% | [6] 36% | [7] 38.6% | [8] 43.8% | [9] 15.8% | [10] 64.2% | [12] 51.2% | [13] 40.7% | [19] 40.2% | [14] 59.8% | [15] 35.1% | [16] 34.6% | [17] 44.8% | [18] 42.6%

CO[C@H]1/C=C/C=C/C=C/C[C@H](OC(=O)[C@@H](C)NC(=O)C2CCCCC2)[C@H](C)[C@@H](O)/C(C)=C\CCC2=CC(=O)C=C(NC(=O)C1)C2=O
active: [1] -14.1% | [2] -15% | [3] -35.6% | [4] 1.23% | [5] -10.7% | [6] -29.9% | [7] -5.23% | [8] -5.57% | [9] -26.6% | [10] -13.8% | [11] 3.3% | [12] -7.99% | [13] 5.38% | [19] -40.2% | [14] -7.66% | [15] -33.5% | [16] -49.3% | [17] -18.9% | [18] -40.3%

Oc1ccc(O)c(-[n+]2ccccc2)c1
inactive: [1] 99.4% | [2] 93% | [3] 94.2% | [4] 105% | [5] 92.6% | [6] 82.7% | [7] 83.8% | [8] 95.3% | [9] 112% | [10] 108% | [11] 107% | [12] 112% | [13] 110% | [19] 106% | [14] 102% | [15] 110% | [16] 108% | [17] 95.1% | [18] 103%

S=c1n(CNc2ccc(Cl)nn2)nc(-c2cc(Cl)cc(Cl)c2Cl)n1/N=C/c1ccc(Cl)cc1
inactive: [1] 88.5% | [2] 96.1% | [3] 81.6% | [4] 110% | [5] 34.3% | [6] 72.2% | [7] 138% | [8] 81.9% | [9] 132% | [10] 109% | [11] 71.7% | [12] 89.3% | [13] 92.9% | [19] 149% | [14] 107% | [15] 70% | [16] 101% | [17] 106% | [18] 55.8%

CCCCn1c(-c2cccc(OC)c2)nc2cc(OC)c(OC)cc2c1=O
inactive: [1] 87.3% | [2] 92.8% | [4] 115% | [5] 83.1% | [6] 92.4% | [7] 11.3% | [9] 117% | [10] 93.4% | [11] 77.9% | [12] 252% | [13] 89.2% | [14] 95.4% | [15] 99.5% | [16] 108% | [18] 107%
active: [17] -16.6%

CCOC(=O)CSc1nnc(-c2cc3c([nH]c4ccccc43)c(-c3cccc(O)c3)n2)n1-c1ccc(C)cc1
active: [10] -0.541%
inactive: [1] 97% | [2] 100% | [3] 88.3% | [6] 47.1% | [7] 98.5% | [8] 88.7% | [9] 95.1% | [11] 16.8% | [12] 80.3% | [13] 45% | [19] 79.5% | [14] 74.7% | [15] 99.9% | [16] 78% | [17] 91.3% | [18] 44.5%

O=C(Nc1ccccc1F)Nc1ccccc1Cl
inactive: [1] 77.5% | [2] 82.9% | [3] 91.7% | [4] 92.4% | [5] 97.3% | [6] 54.9% | [7] 88.5% | [8] 107% | [9] 137% | [10] 103% | [11] 55.8% | [12] 74% | [13] 85.8% | [14] 91% | [15] 81.4% | [16] 91% | [17] 96.1% | [18] 100%

COc1ccc(-c2nnc(SCC(=O)Nc3ccc(C(=O)/C=C/c4ccc(OC)c(OC)c4)cc3)o2)cc1
inactive: [1] 91.9% | [2] 86.2% | [3] 73.6% | [5] 81.3% | [6] 68.4% | [7] 77.7% | [8] 106% | [9] 102% | [10] 93.7% | [11] 61.7% | [12] 100% | [13] 96.6% | [19] 104% | [14] 98.2% | [15] 96.5% | [16] 96% | [17] 73.7% | [18] 105%

COc1ccc(/C=C/C(=O)c2ccc(Oc3ncnc4ccccc34)cc2)cc1OC
inactive: [1] 81.9% | [2] 80.2% | [3] 87.7% | [4] 88.4% | [5] 84.6% | [6] 53.5% | [7] 59.2% | [8] 82.4% | [9] 85.4% | [10] 61.9% | [12] 77.5% | [13] 81.6% | [19] 88.1% | [14] 74.8% | [15] 85.7% | [16] 73.5% | [17] 93.8% | [18] 64.3%
active: [11] 9.19%

C=C1C(=O)O[C@H]2[C@H]1CC/C(C(=O)NCCOCCOCC(=O)Nc1ccc(OC)c(C(N)=O)c1O)=C\CC[C@@]1(C)O[C@@H]21
inactive: [1] 97.7% | [2] 80.7% | [3] 91.8% | [4] 106% | [5] 92.5% | [6] 26.1% | [7] 84.4% | [8] 94.3% | [9] 73.7% | [10] 101% | [11] 82.6% | [12] 86.9% | [13] 100% | [19] 59.6% | [14] 89.4% | [15] 104% | [16] 90.7% | [17] 69.4% | [18] 99.3%

CC(=O)Oc1ccc(C(OC(C)=O)OC(C)=O)cc1
inactive: [1] 95.4% | [2] 108% | [3] 95% | [4] 111% | [5] 113% | [6] 85.4% | [7] 108% | [8] 95.3% | [9] 112% | [10] 103% | [11] 89.6% | [12] 105% | [13] 114% | [19] 115% | [14] 93.3% | [15] 99.1% | [16] 99.7% | [17] 107% | [18] 99.3%

Cc1c(NC(=O)c2sc3nc4c(cc3c2N)CN(Cc2ccccc2)CC4)cccc1C(F)(F)F
inactive: [1] 72.7% | [2] 65.7% | [3] 35.9% | [4] 18.7% | [5] 77.1% | [6] 10.4% | [7] 53.7% | [8] 84.4% | [9] 21.6% | [10] 54.9% | [12] 63.8% | [13] 73.8% | [19] 67.2% | [14] 65.6% | [15] 41.5% | [16] 65% | [17] 52.2% | [18] 31.2%
active: [11] 8.08%

Cc1cc(C)c(O)c(C(=O)CC(Br)C(=O)O)c1 (centres undefined)
inactive: [1] 96.4% | [2] 106% | [3] 106% | [4] 108% | [5] 88.1% | [6] 81.7% | [8] 86.2% | [9] 116% | [10] 95.3% | [11] 84.5% | [12] 111% | [13] 121% | [19] 119% | [14] 95.9% | [15] 101% | [16] 91.2% | [17] 96.2%

Cc1cn(-c2cc(C(=O)Nc3cccc(-n4ccc5c(NC(=O)c6ccccc6)nccc54)c3)cc(C(F)(F)F)c2)cn1
inactive: [1] 22.5% | [2] 33.8% | [12] 25.2% | [14] 12% | [17] 40.6%
active: [4] -13.3% | [5] -6.29% | [6] -7.45% | [8] -70.6% | [9] -20.1% | [10] -9.55% | [11] 4.74% | [13] 4% | [19] -89.8% | [15] -12.3% | [16] -12.1%

COc1cc(-c2nc(SCC(=O)Nc3ccc(C(C)=O)cc3)[nH]c(=O)c2C#N)cc(OC)c1OC
inactive: [1] 38.4% | [2] 58.5% | [3] 20.7% | [5] 10.3% | [7] 19.8% | [8] 35.5% | [10] 14.1% | [12] 69.5% | [13] 19.7% | [19] 24.6% | [14] 26.9% | [17] 53.7%
active: [4] 5.79% | [6] -14.5% | [9] -16.2% | [11] 0.453% | [15] 3.4% | [16] -22.9% | [18] 5.17%

NS(=O)(=O)c1ccc(CCN2C(=O)/C(=C\c3ccc(Cl)cc3)C=C2c2ccc(Oc3ccccc3)cc2)cc1
inactive: [1] 84% | [2] 72.7% | [3] 95.9% | [4] 69% | [5] 84.7% | [6] 56.1% | [7] 51.8% | [8] 91.1% | [9] 80% | [10] 89.4% | [11] 47.8% | [12] 82% | [13] 72.9% | [19] 70.3% | [14] 82.7% | [15] 77.3% | [16] 97.7% | [17] 92.4% | [18] 73.7%
